Reference: PubChem BioAssay (NCI)
Compounds without any hit were thinned out: in the full panel of roughly 83,000, 20% have a hit.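 A percent growth of 40 corresponds to 60% growth inhibition; 0 means no net growth; -100 means all cells died. Active threshold: below 10.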 A number with no mark means an inactive call. Calls of active or inactive are those of the source.

How the values were obtained:
Experiment in all cases: NCI-60 one-dose screen, 48 h (100 = growth as untreated, 0 = no growth, -100 = all killed)
Conditions in all cases: 10 µM unless noted
NCI-H23 lung = system: NCI-H23 lung
NCI-H226 lung = system: NCI-H226 lung
NCI-H322M lung = system: NCI-H322M lung
HOP-62 NSCLC = system: HOP-62 NSCLC
NCI-H460 lung = system: NCI-H460 lung
HOP-92 NSCLC = system: HOP-92 NSCLC
NCI-H522 lung = system: NCI-H522 lung
A549/ATCC NSCLC = system: A549/ATCC NSCLC
786-0 renal = system: 786-0 renal
COLO 205 colon = system: COLO 205 colon
DU-145 prostate = system: DU-145 prostate
K-562 leukemia = system: K-562 leukemia
MALME-3M melanoma = system: MALME-3M melanoma
MDA-MB-231 breast = system: MDA-MB-231 breast
RXF 393 renal = system: RXF 393 renal
SF-268 CNS = system: SF-268 CNS
SF-295 CNS = system: SF-295 CNS
SF-539 CNS = system: SF-539 CNS
UACC-257 melanoma = system: UACC-257 melanoma
M14 melanoma = system: M14 melanoma

Compound	growth (NCI-H23 lung)	growth (NCI-H226 lung)	growth (NCI-H322M lung)	growth (HOP-62 NSCLC)	growth (NCI-H460 lung)	growth (HOP-92 NSCLC)	growth (NCI-H522 lung)	growth (A549/ATCC NSCLC)	growth (786-0 renal)	growth (COLO 205 colon)	growth (DU-145 prostate)	growth (K-562 leukemia)	growth (MALME-3M melanoma)	growth (MDA-MB-231 breast)	growth (RXF 393 renal)	growth (SF-268 CNS)	growth (SF-295 CNS)	growth (SF-539 CNS)	growth (UACC-257 melanoma)	growth (M14 melanoma)
N#Cc1c(N)n(C2OC(CO)C(O)C2O)c2ncnc(N)c12 (stereo not given)	-8.8% (active)	12.1%	-27.6% (active)	-12.7% (active)	0.304% (active)	-21.3% (active)	-56.1% (active)	1.3% (active)	-7.63% (active)	-32.8% (active)	-9.06% (active)	-28.6% (active)	-25.7% (active)	14.3%	-77.1% (active)	-18.8% (active)	4.21% (active)	-53.1% (active)	-37.8% (active)	-52% (active)
COc1ccc(C2=NN(C=O)C(c3ccc(OS(=O)(=O)c4ccc(C)cc4)c(OC)c3)C2)cc1 (stereo not given)	37.8%	67.4%	99.9%	61.3%	62.8%	32.8%	21.3%	42.6%	78.1%	63.3%	72.8%	16%	45.9%	56.4%	82.7%	68.7%	41.6%	66.9%	42.9%	58.8%
C=C(C)C1CCC2(C(=O)O)CCC3(C)C(CCC4C5(C)CCC(O)C(C)(C)C5CCC43C)C12 (stereo not given)	-50.3% (active)	33.2%	6.5% (active)	-59.1% (active)	-22.5% (active)	-26.2% (active)	1.49% (active)	-53.5% (active)	-66.5% (active)	-45.3% (active)	-55.5% (active)	-34.1% (active)	-17.4% (active)	-8.05% (active)	-68.8% (active)	16.3%	-14.8% (active)	-54.1% (active)	-17.2% (active)	-49.9% (active)
CN1CCN(Cc2ccc(NC(=O)c3cncc(C#Cc4ccc(N)nc4)c3)cc2C(F)(F)F)CC1	17.4%	-47.3% (active)	25.9%	8.59% (active)	6.66% (active)	-25.5% (active)	23.1%	16.2%	21.6%	-20.4% (active)	21.4%	1.27% (active)	-70.3% (active)	-46.3% (active)	-6.03% (active)	15.8%	11.5%	-39.8% (active)	11.8%	-37% (active)
O=C(C(=O)c1cccnc1)c1cccnc1	98.8%	115%	117%	98.4%	111%	103%	-0.192% (active)	111%	101%	174%	121%	110%	118%	99.7%	136%	95.8%	116%	99.3%	95%	96.3%
Cc1ccc(NC(=O)c2nc(S(C)=O)oc2-c2ccc(F)cc2)cc1Nc1nccc(-c2cccnc2)n1 (stereo not given)	50%	51.7%	103%	58.2%	61.5%	96.2%	7.97% (active)	95.4%	54.6%	54%	79.4%	-16.7% (active)	34.7%	39%	7.47% (active)	54.4%	86.4%	69.4%	87.3%	55.2%
